Data taken from PubChem BioAssay AID1159580 (chemical genetic matrix, 2015).
Where “and” joins values, the source holds several entries; their conditions need not be identical. Identical values can stand only once. Among all 5,500 compounds or so, about 2,000 (36%) were called active. Inconclusive results (about 18%) are left out. No stated cut-off is given here; in the data, active means normalized growth mostly below about 0.91 (no sharp cut-off); inconclusive means no clear call, values can overlap the other calls; inactive means mostly above about 0.92. This is one part of the list.

Assay: chemical genetic growth profiling, strain panel (AID 1159580);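 further: tested at 20 µM; growth read once vehicle control cultures reached saturation at 30 °C; 1 = growth at the plate median or of vehicle wells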
Details: S. cerevisiae deletion strains, growth OD

Measured: normalized growth

COC(=O)C[C@H]1C(C)(C)C(=O)[C@@H]2CC3=C4CC(=O)O[C@@H](c5ccoc5)[C@]4(C)CCC3[C@@]1(C)C2=O (stereo not given in full)
inactive: locus YAL021C, strain ccr4, stronger effect = lower value 0.972 | locus YAL026C, strain drs2, stronger effect = lower value 0.983 | locus YAL030W, strain snc1, stronger effect = lower value 1 | locus YBL061C, strain skt5, stronger effect = lower value 0.997 | locus YBR009C, strain hhf1, stronger effect = lower value 0.987 | locus YBR021W, strain FUR4, stronger effect = lower value 0.986 | locus YBR023C, strain chs3, stronger effect = lower value 1 | locus YBR171W, strain sec66, stronger effect = lower value 0.992 | locus YBR229C, strain ROT2, stronger effect = lower value 1 | locus YBR231C, strain swc5, stronger effect = lower value 1.01 | locus YBR279W, strain paf1, stronger effect = lower value 0.993 | locus YCL011C, strain gbp2, stronger effect = lower value 1 | locus YCL016C, strain dcc1, stronger effect = lower value 0.996 | locus YCL029C, strain bik1, stronger effect = lower value 0.998 | locus YCL061C, strain MRC1, stronger effect = lower value 0.988 | locus YCL069W, strain vba3, stronger effect = lower value 0.987 | locus YCR088W, strain abp1, stronger effect = lower value 0.988 | locus YDL005C, strain med2, stronger effect = lower value 0.975 | locus YDL035C, strain GPR1, stronger effect = lower value 1.01 | locus YDL040C, strain nat1, stronger effect = lower value 0.995 | locus YDL074C, strain BRE1, stronger effect = lower value 1.02 | locus YDL101C, strain DUN1, stronger effect = lower value 1.01 | locus YDL134C, strain PPH21, stronger effect = lower value 1.01 | locus YDL185W, strain tfp1, stronger effect = lower value 1.02 | locus YDL192W, strain arf1, stronger effect = lower value 1.01 | locus YDR001C, strain nth1, stronger effect = lower value 0.982 | locus YDR069C, strain doa4, stronger effect = lower value 0.982 | locus YDR101C, strain arx1, stronger effect = lower value 0.993 | locus YDR137W, strain rgp1, stronger effect = lower value 0.867 | locus YDR159W, strain sac3, stronger effect = lower value 0.999 | locus YDR162C, strain NBP2, stronger effect = lower value 1 | locus YDR195W, strain ref2 0.972 | locus YDR297W, strain sur2, stronger effect = lower value 0.996 | locus YDR318W, strain mcm21, stronger effect = lower value 1.01 | locus YDR334W, strain swr1, stronger effect = lower value 0.986 | locus YDR335W, strain msn5, stronger effect = lower value 0.985 | locus YDR388W, stronger effect = lower value 1.01 | locus YDR392W, strain spt3, stronger effect = lower value 0.989 | locus YDR502C, strain sam2, stronger effect = lower value 1 | locus YEL003W, strain gim4, stronger effect = lower value 0.996 | locus YEL037C, strain rad23, stronger effect = lower value 0.985 | locus YEL061C, strain CIN8 (second series), stronger effect = lower value 0.985 | locus YEL061C, strain CIN8, stronger effect = lower value 1 | locus YER015W, strain faa2, stronger effect = lower value 1 | locus YER016W, strain bim1, stronger effect = lower value 0.996 | locus YER110C, stronger effect = lower value 1.01 | locus YER111C, strain swi4, stronger effect = lower value 0.985 | locus YER155C, strain BEM2 (second series), stronger effect = lower value 1 | locus YER155C, strain BEM2, stronger effect = lower value 0.997 | locus YER167W, strain BCK2, stronger effect = lower value 1 | locus YFR010W, strain ubp6, stronger effect = lower value 0.978 | locus YGL078C, strain dbp3, stronger effect = lower value 1.02 | locus YGL086W, strain mad1, stronger effect = lower value 0.982 | locus YGL167C, strain pmr1, stronger effect = lower value 0.995 | locus YGL173C, strain kem1, stronger effect = lower value 0.994 | locus YGL227W, strain vid30, stronger effect = lower value 1 | locus YGL240W, strain doc1, stronger effect = lower value 1.02 | locus YGL248W, strain PDE1, stronger effect = lower value 1.01 | locus YGL253W, strain hxk2, stronger effect = lower value 0.995 | locus YGR078C, strain PAC10, stronger effect = lower value 1.01 | locus YGR135W, strain pre9, stronger effect = lower value 1.02 | locus YGR229C, strain SMI1, stronger effect = lower value 1.01 | locus YGR252W, strain gcn5, stronger effect = lower value 1.03 | locus YHR013C, strain ard1, stronger effect = lower value 0.977 | locus YHR027C, strain rpn1, stronger effect = lower value 0.974 | locus YHR030C, strain SLT2, stronger effect = lower value 1.01 and 0.964 | locus YHR079C, strain IRE1 (second series), stronger effect = lower value 1 | locus YHR079C, strain IRE1, stronger effect = lower value 0.976 | locus YHR094C, strain hxt1, stronger effect = lower value 1.01 | locus YHR129C, strain ARP1, stronger effect = lower value 0.999 | locus YHR142W, strain chs7, stronger effect = lower value 0.996 | locus YHR200W, strain rpn10, stronger effect = lower value 1 | locus YIL066C, strain RNR3, stronger effect = lower value 1.01 | locus YIL073C, strain SPO22, stronger effect = lower value 1.06 | locus YIL125W, strain kgd1, stronger effect = lower value 1.01 | locus YIR030C, strain dcg1, stronger effect = lower value 1.01 | locus YJL092W, strain hpr5, stronger effect = lower value 0.993 | locus YJL095W, strain BCK1 (second series), stronger effect = lower value 0.992 | locus YJL095W, strain BCK1, stronger effect = lower value 1.02 and 0.974 | locus YJL115W, strain asf1, stronger effect = lower value 0.978 | locus YJL129C, strain trk1, stronger effect = lower value 0.971 | locus YJL134W, strain LCB3, stronger effect = lower value 1.01 | locus YJL154C, strain vps35, stronger effect = lower value 0.983 | locus YJL164C, strain tpk1, stronger effect = lower value 1 | locus YJL166W, strain qcr8, stronger effect = lower value 1.01 | locus YJL168C, strain set2, stronger effect = lower value 1.01 | locus YJL187C, strain SWE1 (second series), stronger effect = lower value 1.02 | locus YJL187C, strain SWE1, stronger effect = lower value 0.991 | locus YJR066W, strain TOR1, stronger effect = lower value 0.918 | locus YKL009W, strain mrt4, stronger effect = lower value 0.999 | locus YKL068W, stronger effect = lower value 1.01 | locus YKL085W, strain MDH1 (second series), stronger effect = lower value 0.995 | locus YKL085W, strain MDH1, stronger effect = lower value 0.995 | locus YKL160W, strain elf1, stronger effect = lower value 0.996 | locus YKL190W, strain CNB1, stronger effect = lower value 1.01 | locus YKR001C, strain vps1, stronger effect = lower value 1.02 | locus YKR026C, strain gcn3, stronger effect = lower value 0.994 | locus YKR091W, strain srl3, stronger effect = lower value 0.992 | locus YLL001W, strain dnm1, stronger effect = lower value 0.983 | locus YLL026W, stronger effect = lower value 0.991 | locus YLL041C, strain sdh2, stronger effect = lower value 0.991 | locus YLR027C, strain aat2, stronger effect = lower value 0.998 | locus YLR039C, strain RIC1, stronger effect = lower value 0.988 | locus YLR058C, strain SHM2, stronger effect = lower value 1 | locus YLR102C, strain apc9, stronger effect = lower value 1.01 | locus YLR113W, strain HOG1, stronger effect = lower value 1.01 | locus YLR221C, strain rsa3, stronger effect = lower value 0.998 | locus YLR258W, strain gsy2, stronger effect = lower value 0.988 | locus YLR262C, strain YPT6 (second series), stronger effect = lower value 0.912 | locus YLR268W, strain sec22, stronger effect = lower value 1 | locus YLR320W, strain mms22, stronger effect = lower value 1.01 | locus YLR330W, strain CHS5, stronger effect = lower value 1 | locus YLR342W, strain FKS1, stronger effect = lower value 0.998 | locus YLR357W, strain rsc2, stronger effect = lower value 1.01 | locus YLR370C, strain arc18, stronger effect = lower value 0.988 | locus YLR371W, strain rom2, stronger effect = lower value 1.01 | locus YLR384C, strain iki3, stronger effect = lower value 0.993 | locus YLR418C, strain cdc73, stronger effect = lower value 1.03 | locus YML016C, strain PPZ1, stronger effect = lower value 0.998 | locus YML032C, strain rad52, stronger effect = lower value 0.997 | locus YML120C, strain ndi1, stronger effect = lower value 0.995 | locus YML124C, strain tub3, stronger effect = lower value 1.01 | locus YMR058W, strain fet3, stronger effect = lower value 0.981 | locus YMR078C, strain ctf18, stronger effect = lower value 1.02 | locus YMR125W, strain sto1, stronger effect = lower value 0.982 | locus YMR129W, stronger effect = lower value 0.998 | locus YMR205C, strain PFK2, stronger effect = lower value 0.988 | locus YMR223W, strain ubp8, stronger effect = lower value 0.999 | locus YMR231W, strain pep5, stronger effect = lower value 0.98 | locus YMR307W, strain GAS1, stronger effect = lower value 0.96 | locus YNL067W, strain RPL9B, stronger effect = lower value 1.02 | locus YNL071W, strain lat1, stronger effect = lower value 0.989 | locus YNL183C, strain NPR1, stronger effect = lower value 0.963 | locus YNL209W, strain ssb2, stronger effect = lower value 0.996 | locus YNL233W, strain BNI4, stronger effect = lower value 1.03 | locus YNL248C, strain rpa49, stronger effect = lower value 0.982 | locus YNL250W, strain rad50, stronger effect = lower value 0.998 | locus YNL271C, strain bni1, stronger effect = lower value 1.01 | locus YNL298W, strain CLA4, stronger effect = lower value 1.03 | locus YNL307C, strain MCK1, stronger effect = lower value 1.01 | locus YNL322C, strain KRE1 (second series), stronger effect = lower value 0.996 | locus YNR049C, strain mso1, stronger effect = lower value 0.987 | locus YNR052C, strain pop2, stronger effect = lower value 1.01 | locus YOL012C, strain htz1 0.887 | locus YOL147C, strain pex11, stronger effect = lower value 1.01 | locus YOR001W, strain rrp6, stronger effect = lower value 0.985 | locus YOR061W, strain CKA2, stronger effect = lower value 1 | locus YOR069W, strain VPS5, stronger effect = lower value 1 | locus YOR070C, strain gyp1, stronger effect = lower value 0.991 | locus YOR080W, strain dia2, stronger effect = lower value 0.995 | locus YOR083W, strain WHI5, stronger effect = lower value 0.996 | locus YOR106W, strain vam3, stronger effect = lower value 0.991 | locus YOR136W, strain idh2, stronger effect = lower value 1.01 | locus YOR144C, strain elg1, stronger effect = lower value 1 | locus YOR184W, strain ser1, stronger effect = lower value 1 | locus YOR231W, strain MKK1, stronger effect = lower value 0.979 | locus YOR265W, strain rbl2, stronger effect = lower value 0.987 | locus YOR270C, strain vph1, stronger effect = lower value 0.941 | locus YOR290C, strain snf2, stronger effect = lower value 1 | locus YOR316C, strain cot1, stronger effect = lower value 1.01 | locus YPL051W, strain arl3, stronger effect = lower value 0.992 | locus YPL078C, strain atp4, stronger effect = lower value 0.987 | locus YPL106C, strain sse1, stronger effect = lower value 1.04 | locus YPL240C, strain hsp82, stronger effect = lower value 0.998 | locus YPL256C, strain CLN2, stronger effect = lower value 0.97 | locus YPR119W, strain clb2, stronger effect = lower value 1.01 | locus YPR141C, strain kar3, stronger effect = lower value 1.01 | locus YPR163C, strain tif3, stronger effect = lower value 1.01 | locus YPR167C, strain met16, stronger effect = lower value 1.01 | strain wtn01, stronger effect = lower value 0.981
